This is one part of a sample in which hits are shown more often than they occur.
Pf Dd2 growth – qHTS Primary assay for Inhibitors of Plasmodium falciparum Dd2 growth in vitro. AID 1347417, 2020. P. falciparum Dd2 growth, SYBR Green, 72 h. hit rate 4.3% among 120,000. Potency, µM (top dose mostly 28.9 µM), without a hit: at the top dose activity, negative = inhibition, actives largely listed as inhibitors; active = well fitted inhibition curve with a large enough effect;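 note: plate controls were DMSO vehicle for no effect and reference drug for full effect; nearly all actives have a fitted effect of over 65% in size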
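Infected erythrocytes (Dd2, 0.3% parasitemia, 2.5% hematocrit final) are added to compound in RPMI-1640/Albumax II medium, grown 72 h at 37C in low oxygen, then lysed with saponin/Triton-X containing SYBR Green and read by fluorescence.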
* hit, by the source's call; i = inactive; [ ] = dose if it differs, or a comment. Potency is the fitted concentration of half-maximal effect.

SMILES	Pf Dd2 growth
O=C(NCc1cccs1)c1ccc2c(c1)sc1nc(-c3ccc(F)cc3)cn12	-12%
CCOC(=O)c1c(C)oc2nc(C)nc(NCCc3ccc(OC)c(OC)c3)c12	-25%
CN(Cc1ccc(F)cc1)C(=O)c1ccccc1F	i
Cc1noc(C)c1CN1CCc2nc(C(=O)Nc3ccccc3)oc2CC1	i
CCOCCCNC(=O)C(c1ccc(C)cc1)N(Cc1cccs1)C(=O)c1ccc(NC(C)=O)cc1 (centres undefined)	2%
COc1ccc(NC(=O)c2cc(CN3CCCC3)on2)cc1Cl	458%[5.79 µM]
N#CC1CCN(C(=O)c2nc(-c3ccc(F)cc3)c3cnccn23)CC1	i
Cc1nn(-c2ccccc2)c2nc(C3CC3)cc(C(=O)NCc3ccccc3Cl)c12	i
Cc1ccc(-c2nnc(Nc3ccc(O)cc3)c3ccccc23)cc1S(=O)(=O)N1CCCCC1	10µM*
COc1ccc(C(=O)c2sc(Nc3ccccc3)nc2N)cc1	8.9µM*
Cc1ccc(Cl)cc1NC(=O)c1cnn2c(C(F)F)cc(-c3ccccc3)nc12	14%
CC(=O)Nc1cccc(-c2nnc(SCC(=O)c3cc([N+](=O)[O-])ccc3Cl)o2)c1	i
COc1cccc(CNc2ncnc3onc(-c4ccc(F)cc4)c23)c1	4%
CCC1CN(Cc2cn(Cc3ccccc3)nc2-c2cc3ccccc3o2)CCO1 (centres undefined)	10µM*
Cn1nc(C2CCN(C(=O)Cn3nnnc3N)CC2)n(-c2ccccc2)c1=O	-5%
CC(=O)NC1CC2(CCN(C(=O)Cc3ccc(O)cc3)CC2)c2ccccc21 (centres undefined)	2%
O=c1n(CC2CC2)nc2n1CCN(C1CCCC1)CC2	23%
COc1ccc(Cn2c(CNS(=O)(=O)c3ccc(Cl)s3)nc3cccnc32)cc1	-13%
Cc1cccc(N2CCN(C(=O)C3CCN(Cc4nc(-c5ccc(Cl)cc5)oc4C)CC3)CC2)c1C	21%
Cc1ccc(-c2nnc(Nc3ccc(F)cc3)c3ccccc23)cc1S(=O)(=O)N1CCN(C)CC1	10µM*
CCc1ccc(N2C(=O)CSC23C(=O)N(Cc2ccc(C)cc2)c2ccccc23)cc1 (centres undefined)	-21%
COc1cccc(N2C(=O)NC(=NC3CCCC3)C23CCCN(Cc2ccsc2)C3)c1 (centres undefined)	8.9µM*
Fc1ccc2nc([C@H]3CCN(Cc4ncc[nH]4)C3)[nH]c2c1	i
CCOC(=O)c1c(C)oc2nc(C)nc(NCCCN3CCN(c4ccccc4)CC3)c12	-13%
Cc1ccccc1NC(=O)N1CCC(CCNC(=O)c2cccc(F)c2)CC1	-1%
SMILES	Pf Dd2 growth
Cc1cc(Nc2ccc(Cl)cc2C)nc(-n2nc(C)cc2C)n1	3.5µM*
O=c1[nH]nc2n1CCC(NS(=O)(=O)Cc1ccc(F)cc1)CC2 (centres undefined)	24%
O=C(NCCc1ccccc1)N1CCC2(CC1)CC(OCC1CC1)CCO2 (centres undefined)	33%
CCOCCCN(Cc1ccco1)S(=O)(=O)c1cc2c(cc1Cl)NC(=O)CO2	i
COC[C@@H]1CN(Cc2cnn(C)c2)C[C@H]1c1ccncc1	11%
O=S(=O)(Cc1ccccc1)NCc1cccnc1Oc1ccccc1	-7%
Cc1cccc(-n2nc(C)c(CCC(=O)N(C)C(C)C)c2Oc2ccc(F)cc2F)c1	-6%
Fc1ccc(CCC2CCCNC2)cc1F (centres undefined)	7.1µM*
CCc1cccc(C)c1NC(=O)C1CCCN(S(=O)(=O)c2cccc3nsnc23)C1 (centres undefined)	23%
O=C1c2[nH]nc(-c3ccccc3O)c2C(c2cccc(OCc3ccccc3)c2)N1CCO (centres undefined)	140%[5.79 µM]
CCOC(=O)c1ccc(NC(=O)c2cc3c([nH]c2=O)CC(c2ccccc2)CC3=O)cc1 (centres undefined)	-10%
CCCc1noc(-c2cccn3c(CNC(=O)c4ccc(C)cc4)nnc23)n1	13µM*
COCCNC(=O)C1COC2(CCN(C(=O)c3ccccc3Cl)CC2)N1C(=O)c1cccc(C)c1 (centres undefined)	-18%
Cc1ccc(-n2ncc(C(=O)NCc3ccc4c(c3)OCO4)c2C2CCN(C(=O)OC(C)(C)C)CC2)cc1C	-13%
c1ccc2sc([C@H]3CCN(CC4CCCCC4)C3)nc2c1	10µM*
COC(=O)CNC(=O)N1[C@@H]2CC[C@H]1CC(NC(=O)c1ccc(F)cc1)C2 (some centres undefined)	18%
CCc1ccccc1NC(=O)COC(=O)c1cn(CC)c2nc(C)ccc2c1=O	2%
COc1ccc(-n2nc3n(c2=O)CCN(CCC(C)C)C3)cc1	-16%
O=C(NCc1nnc2c(-c3nc(C4CC4)no3)cccn12)c1ccc(F)cc1	i
CC(C)NC(=O)C[C@@H]1CCNC[C@@H]1Cc1cc(-c2ccc(C(C)(C)C)cc2)on1	7.1µM*
CN1c2cc(C(=O)Nc3ccc(C(F)(F)F)cc3)ccc2C(=O)N2CCCCCC21 (centres undefined)	11µM*
Cc1noc([C@@H]2CC(F)(F)CN2C(=O)c2ccc3nc[nH]c3c2)n1	2%
Cc1nn(-c2ccc(C(F)(F)F)cc2)c(C)c1[C@@H]1C=C[C@@H](NC(=O)c2cccs2)C1	2.8µM*
CC(C)C(=O)N1CCCC(c2nn(C)c(=O)n2-c2ccccc2)C1 (centres undefined)	-1%
O=C1NCCN2CC3(CCN(S(=O)(=O)c4cccnc4)CC3)CC12 (centres undefined)	i
SMILES	Pf Dd2 growth
O=C(NCc1ccco1)c1ccc2c(c1)N(Cc1ccc(Cl)cc1)C(=O)c1ccccc1S2(=O)=O	i
C[S+](=O)([O-])N1CC2(Cc3ccccc31)CN(C(=O)c1ccc(F)cc1)C2	i
COCc1nnc(NC(=O)C[C@H]2NC(=O)c3ccccc3NC2=O)s1	-27%
CNC(=O)c1ccc(Nc2nnc(-c3ccc(C)c(S(=O)(=O)N(C)C)c3)c3ccccc23)cc1	-11%
COc1ccc(CCNC(=O)c2ccc(Cn3c(=O)c4ccccc4n(Cc4ccccc4Cl)c3=O)cc2)cc1OC	37%
Cc1cc2cc(-c3c(C)noc3C)nc(N3CCN(c4ccccn4)CC3)c2o1	-23%[44.1 µM]
COc1ncccc1-c1cc2c(ccn2CC2CCN(C)CC2)c(N2CCOCC2)n1	8.9µM*
COc1cccc(N2CC(NC(=O)C3CCCC3)CC2=O)c1 (centres undefined)	44%
COc1ccc(CC(=O)NCc2ccc3c(c2)CCN3C(=O)c2ccc(Cl)cc2)cc1OC	i
COc1ccc(/C=C/C(=O)Nc2sc3c(c2C(N)=O)CCCC3)cc1	5%
COc1cc(NC(=O)c2ccc3c(Cl)c4c(nc3c2)CCC4)cc(OC)c1OC	-18%
COC(=O)N1CCn2ncc(C(=O)Nc3ccc(Cl)cc3Cl)c2C1	-3%
